From PubChem BioAssay (NCATS) come the findings set out here.

Several values for one entry are separate records, joined by “and”; a condition that tells them apart may be missing. Equal entries are not always repeated. Records with an inconclusive call do not appear. Activity calls are given as the source filed them. Calls come from the whole dose curve; as a rule, active = well fitted curve in the direction sought with a large enough effect; inconclusive = small, poorly fitted or top-dose-only effect, or another doubt; inactive = no such curve, though single readings can be large; an effect the other way counts as inactive or inconclusive.

Assay [1] is described as follows: qHTS of pediatric cancer cell lines to identify multiple opportunities for drug repurposing: Primary screen for OHS-50 cells (AID 1347103). Note: potency is the fitted concentration of half-maximal effect; nearly all actives have a fitted effect of over 40% in size. The essentials: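 Cells (500-1,000/well) rested 5 h, then received compounds for 48 h; metabolically active cells were measured by CellTiter-Glo luminescence. Final concentrations spanned up to 46 µM (MIPE, 11-point) or 0.59 nM-46 µM (NPC, 8-point) in primary screens, 11-point in follow-ups.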
In general terms: qHTS replaces the single test concentration by a dilution series.

The nature of assay [2]: qHTS of pediatric cancer cell lines to identify multiple opportunities for drug repurposing: Primary screen for RD cells (AID 1347104). Note: nearly all actives have a fitted effect of over 55% in size. Note: potency is the fitted concentration of half-maximal effect. The essentials:
(§1)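 Cells seeded at 500-1,000 cells/well in growth media, rested 5 hours at 37 degrees C, 5% CO2, then dosed; MIPE compounds at 11-point (from 0.78 nM) and NPC at 8-point (from 0.59 nM) final concentrations. Viability by CellTiter-Glo luminescence after 48 hours.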

A short description of assay [3]: qHTS of pediatric cancer cell lines to identify multiple opportunities for drug repurposing: Primary screen for control Hh wild type fibroblast cells (AID 1347106).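 Note: series mostly up to about 46 µM; a drop in luminescence marks cytotoxicity and a rise apparent proliferation; nearly all actives have a fitted effect of over 55% in size.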 In short, it runs like this: (§2)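 Cells (500-1,000/well) in growth media were settled 5 h at 37 degrees C, then given compounds for 48 h. Viability was read as CellTiter-Glo luminescence. Primary runs used MIPE at 11 points (0.78 nM-46 µM) and NPC at 8 points (0.59 nM-46 µM); follow-ups used 11 points.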

A short description of assay [4]: qHTS of pediatric cancer cell lines to identify multiple opportunities for drug repurposing: Confirmatory screen for BT-12 cells (AID 1347112). Note: nearly all actives have a fitted effect of over 55% in size. Note: potency is the fitted concentration of half-maximal effect. The essentials:
as §2

Assay [5] can be described thus: qHTS of pediatric cancer cell lines to identify multiple opportunities for drug repurposing: Confirmatory screen for LAN-5 cells (AID 1347113). Note: nearly all actives have a fitted effect of over 65% in size. Note: potency is the fitted concentration of half-maximal effect. The essentials:
as §2

Assay [6] can be described thus: qHTS of pediatric cancer cell lines to identify multiple opportunities for drug repurposing: Confirmatory screen for DAOY cells (AID 1347114). Note: nearly all actives have a fitted effect of over 65% in size. Note: potency is the fitted concentration of half-maximal effect. The essentials:
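Viability measured as metabolically active cells via CellTiter-Glo luminescence following 48 hours of compound exposure, 11-point dilutions in confirmatory testing. 500-1,000 cells/well plated 5 hours before dosing; controls were DMSO and 2.3 µM bortezomib.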

Assay [7] can be described thus: qHTS of pediatric cancer cell lines to identify multiple opportunities for drug repurposing: Confirmatory screen for NB-EBc1 cells (AID 1347115).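 Note: cells exposed to compound for 48 h before the viability read; nearly all actives have a fitted effect of over 45% in size.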 Note: potency is the fitted concentration of half-maximal effect. The essentials: as §2
Assay [8] can be described thus: qHTS of pediatric cancer cell lines to identify multiple opportunities for drug repurposing: Confirmatory screen for BT-37 cells (AID 1347117). Note: nearly all actives have a fitted effect of over 55% in size. Note: potency is the fitted concentration of half-maximal effect. The essentials:
as §2

Assay [9] can be described thus: qHTS of pediatric cancer cell lines to identify multiple opportunities for drug repurposing: Confirmatory screen for control Hh wild type fibroblast cells (AID 1347121). Note: nearly all actives have a fitted effect of over 70% in size. Note: potency is the fitted concentration of half-maximal effect. The essentials:
as §2

The nature of assay [10]: qHTS of pediatric cancer cell lines to identify multiple opportunities for drug repurposing: Confirmatory screen for U-2 OS cells (AID 1347122). Note: nearly all actives have a fitted effect of over 65% in size. Note: potency is the fitted concentration of half-maximal effect. In short, it runs like this:
as §2

Assay [11] is described as follows: qHTS of pediatric cancer cell lines to identify multiple opportunities for drug repurposing: Confirmatory screen for Rh41 cells (AID 1347123).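 Note: 48 h compound exposure; nearly all actives have a fitted effect of over 60% in size.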 Note: potency is the fitted concentration of half-maximal effect. The essentials: as §2
The nature of assay [12]: qHTS of pediatric cancer cell lines to identify multiple opportunities for drug repurposing: Confirmatory screen for RD cells (AID 1347124).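 Note: cells exposed to compound for 48 h before viability readout; nearly all actives have a fitted effect of over 65% in size.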 Note: potency is the fitted concentration of half-maximal effect. The essentials: as §2
Assay [13] in a line: qHTS of pediatric cancer cell lines to identify multiple opportunities for drug repurposing: Primary screen for Rh18 cells (AID 1347102). Note: nearly all actives have a fitted effect of over 65% in size. Note: potency is the fitted concentration of half-maximal effect. In short, it runs like this:
as §2

Assay [14] is described as follows: qHTS of pediatric cancer cell lines to identify multiple opportunities for drug repurposing: Primary screen for MG 63 (6-TG R) cells (AID 1347105). Note: nearly all actives have a fitted effect of over 50% in size. Note: potency is the fitted concentration of half-maximal effect. The essentials: as §1
Assay [15] is described as follows: qHTS of pediatric cancer cell lines to identify multiple opportunities for drug repurposing: Primary screen for Rh41 cells (AID 1347108). Note: nearly all actives have a fitted effect of over 70% in size. Note: potency is the fitted concentration of half-maximal effect. In short, it runs like this:
as §1

A short description of assay [16]: qHTS of pediatric cancer cell lines to identify multiple opportunities for drug repurposing: Confirmatory screen for NB1643 cells (AID 1347109). Note: nearly all actives have a fitted effect of over 45% in size. Note: potency is the fitted concentration of half-maximal effect. In short, it runs like this: as §2
Assay [17] is described as follows: qHTS of pediatric cancer cell lines to identify multiple opportunities for drug repurposing: Confirmatory screen for TC32 cells (AID 1347118). Note: potency is the fitted concentration of half-maximal effect. In short, it runs like this:
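Luminescent ATP read-out (CellTiter-Glo) of metabolically active TC32 cells after 48 h exposure. Concentration-response curves came from 11-point (MIPE, 0.78 nM–46 µM) or 8-point (NPC, 0.59 nM–46 µM) primary titrations; follow-up used 11 points.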

Assay [18] is described as follows: qHTS of pediatric cancer cell lines to identify multiple opportunities for drug repurposing: Confirmatory screen for Rh18 cells (AID 1347125). Note: nearly all actives have a fitted effect of over 55% in size. Note: potency is the fitted concentration of half-maximal effect. The essentials: as §2
Assay [19] in a line: qHTS of pediatric cancer cell lines to identify multiple opportunities for drug repurposing: Primary screen for Rh30 cells (AID 1347107). Note: series mostly up to about 46 µM; nearly all actives have a fitted effect of over 75% in size. In short, it runs like this:
as §2

Assay [20] in a line: qHTS of pediatric cancer cell lines to identify multiple opportunities for drug repurposing: Confirmatory screen for MG 63 (6-TG R) cells (AID 1347119). Note: nearly all actives have a fitted effect of over 55% in size. Note: potency is the fitted concentration of half-maximal effect. In short, it runs like this: as §2

In the case of `CN1CCN(CCCN2c3ccccc3Sc3ccc(Cl)cc32)CC1`, the Potency in assay [1] is 9.68 µM (active); in assay [2], 9.35 µM (active) and 26.6 µM (active); in assay [4], 16.5 µM (active); in [5], 16.5 µM (active); in [6], 20.8 µM (active); in assay [8], 16.5 µM (active). For the same molecule, the results for the Potency in [10], in assay [11] and in assay [12] were 5.85 µM (active), 11.7 µM (active) and 18.5 µM (active), respectively. Besides, the Potency result in [3], in assay [7] and in assay [9] was “inactive” throughout.
Turning to `CC12CC3CC(C)(C1)CC(N)(C3)C2`, the Potency result in assay [13], in assay [14] and in [3] was “inactive” throughout.
Regarding `Cn1c(=O)c2c(ncn2C)n(C)c1=O`, the Potency entry in [13], in [2], in assay [14], in assay [3] and in assay [15] was “inactive” each time.
As to `CC(COc1ccccc1)N(CCCl)Cc1ccccc1` (centres undefined), the Potency entry in assay [13], in [2], in [14], in [3], in assay [15] and in assay [10] was “inactive” in each case. Also, the Potency is 16.5 µM (active) in assay [16]; 20.8 µM (active) in assay [5]; 18.5 µM (active) in [8]; 7.37 µM (active) in assay [17]; 13.1 µM (active) in [11]; 18.5 µM (active) in assay [18].
Regarding `Cc1ccc(-c2cc(C(F)(F)F)nn2-c2ccc(S(N)(=O)=O)cc2)cc1`, the Potency entry in assay [13], in assay [14] and in assay [3] was “inactive” each time. Moreover, the molecule was classed as inactive in assay [19].
For `CN(C)CCCN1c2ccccc2CCc2ccc(Cl)cc21`, the Potency in [2] is 1.48 µM (active); in assay [6] it was 20.8 µM (active); in [11], 10.4 µM (active). The Potency entry in assay [7], in assay [17] and in assay [9] was “inactive” throughout.
As to `CN1CCC(=C2c3ccccc3CC(=O)c3sccc32)CC1`, the Potency entry in assay [13], in assay [3] and in [15] was “inactive” in each case. For the same molecule, the Potency in [14] is 23.5 µM (active).
`COc1cc2nc(N3CCN(C(=O)c4ccco4)CC3)nc(N)c2cc1OC`: the Potency in assay [2] was 29.6 µM (active). Further, the Potency result in [14] and in [3] was “inactive” each time.
Turning to `Clc1ccc2c(c1)C(N1CCNCC1)=Nc1ccccc1O2`, the Potency entry in assay [13], in [2], in assay [14], in assay [3] and in [15] was “inactive” throughout.
Take `CC(C)C(=O)Nc1ccc([N+](=O)[O-])c(C(F)(F)F)c1`: the Potency result in assay [13], in assay [16], in assay [5], in assay [7] and in [9] was “inactive” each time. In addition, the outcome in [19] was inactive. Also, the results for the Potency in assay [15] and in assay [6] were 11.8 µM (active) and 16.5 µM (active), respectively.
As to `COc1cc2nc(N(C)CCCNC(=O)C3CCCO3)nc(N)c2cc1OC` (centres undefined), the Potency result in assay [13], in [2], in assay [14], in [3] and in assay [15] was “inactive” in each case.
For the molecule `Nc1c2c(nc3ccccc13)CCCC2`, the Potency result in assay [13], in assay [2], in assay [14], in assay [3] and in [15] was “inactive” throughout.
Consider `O=C(c1ccc(OCCN2CCCCC2)cc1)c1c(-c2ccc(O)cc2)sc2cc(O)ccc12`, for which the Potency in assay [2] is 23.7 µM (active) and 18.7 µM (active); in assay [14], 26.6 µM (active) and 18.7 µM (active); in [6] it was 32.9 µM (active); in assay [17], 16.5 µM (active); in assay [11], 20.8 µM (active). The Potency result in assay [3], in assay [7], in [9], in assay [10] and in [18] was “inactive” in each case. In [19], the result was inactive.
With `Cn1cnc2c1c(=O)[nH]c(=O)n2C`, the Potency entry in [3] is “inactive”. The molecule was classed as inactive in assay [19].
Take `Clc1ccc(C(c2ccccc2Cl)C(Cl)Cl)cc1` (centres undefined): the Potency entry in assay [13], in assay [3], in assay [16], in assay [4], in assay [5] and in assay [7] was “inactive” in each case. The Potency entry in assay [17], in assay [9], in assay [10], in [12] and in [18] was “inactive” each time. Moreover, the outcome in assay [19] was inactive.
As for `CC#C[C@]1(O)CC[C@H]2[C@@H]3CCC4=CC(=O)CCC4=C3[C@@H](c3ccc(N(C)C)cc3)C[C@@]21C`, the Potency in assay [2] was 26.6 µM (active) and 662 nM (active); in [17], 18.5 µM (active); in [11], 23.3 µM (active). The Potency entry in assay [3], in assay [4], in [7], in assay [20], in [9] and in [12] was “inactive” in each case.
For the molecule `Nc1nc2c(ncn2COC(CO)CO)c(=O)[nH]1`, the Potency result in [13], in assay [2] and in [3] was “inactive” each time.
On to `CCCCc1oc2ccccc2c1C(=O)c1cc(I)c(OCCN(CC)CC)c(I)c1`, for which the Potency in assay [13] was 16.6 µM (active); in assay [2] it was 26.4 µM (active) and 26.6 µM (active); in [16] it was 44.7 µM (active); in assay [4] it was 79.4 µM (active); in assay [5], 35.5 µM (active); in assay [6], 31.6 µM (active). Also, the Potency is 56.2 µM (active) in assay [7]; 50.1 µM (active) in [8]; 28.2 µM (active) in assay [17]; 39.8 µM (active) in assay [20]; 70.8 µM (active) in [9]; 28.2 µM (active) in assay [10]. For the same molecule, the values for the Potency in [11] and in assay [18] were 17.8 µM (active) and 50.1 µM (active), respectively. For the same molecule, the Potency entry in [3] was “inactive”. Further, the molecule was classed as inactive in assay [19].
On to `CN(C)C(=O)C(CCN1CCC(O)(c2ccc(Cl)cc2)CC1)(c1ccccc1)c1ccccc1`, for which the Potency in assay [13] is 20.9 µM (active); in assay [2], 26.4 µM (active) and 26.6 µM (active); in assay [15], 18.7 µM (active) and 16.8 µM (active). Besides, the Potency entry in assay [3] is “inactive”.
Consider `NC(=O)NO`, for which the Potency entry in assay [13], in [3], in assay [16], in assay [4], in assay [5] and in [6] was “inactive” each time. Besides, the Potency result in assay [7], in [8], in [20], in assay [9], in [11] and in [12] was “inactive” each time. In addition, the Potency entry in assay [18] was “inactive”. Moreover, the Potency in assay [17] was 20.8 µM (active); in [10], 23.3 µM (active).
In the case of `OCCN1CCN(CCCN2c3ccccc3Sc3ccc(C(F)(F)F)cc32)CC1`, the Potency in assay [2] was 18.7 µM (active). Also, the Potency result in assay [3] and in [15] was “inactive” in each case. The outcome in assay [19] was inactive.
On to `O=C(c1ccc(F)cc1)C1CCN(CCn2c(=O)[nH]c3ccccc3c2=O)CC1`, for which the Potency entry in [13], in assay [2], in assay [14], in assay [3] and in assay [15] was “inactive” each time.
Regarding `CCCNCC(O)COc1ccccc1C(=O)CCc1ccccc1` (centres undefined), the Potency in assay [2] was 33.2 µM (active). The Potency result in assay [14], in [3] and in [15] was “inactive” throughout. In addition, the call in assay [19] was inactive.
With `CN1CCC(=C2c3ccccc3C=Cc3ccccc32)CC1`, the Potency entry in assay [14], in assay [3] and in assay [15] was “inactive” throughout.
Take `NC(=O)OCC(COC(N)=O)c1ccccc1`: the Potency result in assay [13], in [2], in assay [14], in [3] and in assay [15] was “inactive” each time.
As for `O=C(CCCN1CCC(O)(c2ccc(Cl)cc2)CC1)c1ccc(F)cc1`, the Potency entry in [13], in assay [14] and in assay [3] was “inactive” throughout.
Take `CC(C)NCC(O)c1ccc(O)c(O)c1` (centres undefined): the Potency result in assay [3], in [16], in assay [6], in [7], in assay [9] and in assay [12] was “inactive” throughout. Besides, in assay [19], the outcome was inactive. Also, the Potency in assay [4] was 4.14 µM (active); in assay [8] it was 5.22 µM (active); in assay [10], 7.37 µM (active).
